For 19 compounds, outcome and AC50 results are on record in PubChem BioAssay (EPA / NIEHS).

A short description of assay [1]: ATG_XTT_Cytotoxicity: Cytotoxicity Assessment in the Attagene TRANS-FACTORIAL HepG2 Assay (AID 2283584). The method, boiled down: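 HepG2 human liver cells, transiently transfected with multiple GAL4-UAS reporter units, were dosed and read at 24 h by XTT as cell number. Loss of signal was fitted relative to DMSO negative control baseline.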
Assay [2] is described as follows: LTEA_HepaRG_LDH_cytotoxicity: Cytotoxicity Assessment in the Life Technologies and Expression Analysis (LTEA) Assay (AID 2283563). The procedure, abridged: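 Differentiated human HepaRG cells, plated 48 h beforehand, were switched to serum-free induction medium and exposed for 48 h to eight half-log concentrations (top 100 uM) in 0.5% DMSO. LDH was measured in spent medium; activity was fitted relative to DMSO vehicle.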

Assay [3] can be described thus: TOX21_p53_BLA_p2_viability: Viability Assessment in the Tox21 HCT-116 p53 Agonism Beta-lactamase Assay, Phase 2 (AID 2283591).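 Also: compound exposure lasted 16 h at 37 °C; actives lower the ATP signal meaning cytotoxicity.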 The method, boiled down:
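HCT116 p53-bla cells, 4000/well, dosed after 5 h plating (217-fold dilution of DMSO stocks) and incubated 16 h at 37C. Viability taken as cellular ATP by CellTiter-Glo luminescence after 30 min RT; signal loss marks cytotoxicity.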

For assay [4], the target named is Cellular tumor antigen p53 (Homo sapiens) (UniProt P04637). In words: TOX21_p53_BLA_p2_ratio: Tox21 HCT-116 p53 Agonism Beta-lactamase Assay, Ratio, Phase 2 (AID 2283592). The procedure, abridged: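 Ratio endpoint: beta-lactamase cleavage of CCF4-AM, blue (460 nm) over green (530 nm). HCT116 reporter line; 16 h treatment, 37C; substrate 2 h RT.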
Chain of Cellular tumor antigen p53 (Homo sapiens) (P04637 whole entry, looked up): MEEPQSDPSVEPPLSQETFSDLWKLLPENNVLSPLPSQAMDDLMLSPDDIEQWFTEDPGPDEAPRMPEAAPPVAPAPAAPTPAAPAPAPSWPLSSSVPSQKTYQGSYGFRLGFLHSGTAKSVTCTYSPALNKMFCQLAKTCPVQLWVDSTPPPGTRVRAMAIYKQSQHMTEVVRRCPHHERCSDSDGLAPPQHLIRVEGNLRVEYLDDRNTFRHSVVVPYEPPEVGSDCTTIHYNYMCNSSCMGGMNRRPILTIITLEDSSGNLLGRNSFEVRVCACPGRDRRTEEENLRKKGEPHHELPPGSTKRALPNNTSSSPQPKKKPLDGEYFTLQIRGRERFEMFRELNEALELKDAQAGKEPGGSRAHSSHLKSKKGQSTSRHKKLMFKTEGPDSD
The target is the same in assay [5]. In words: TOX21_p53_BLA_p3_ratio: Tox21 HCT-116 p53 Agonism Beta-lactamase Assay, Ratio, Phase 3 (AID 2283596). The procedure, abridged: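 Cells were seeded at 4000/well, rested 5 h at 37C, then dosed with DMSO compound solutions (217-fold dilution) for 16 h. CCF4-AM substrate was loaded for 2 h at room temperature, and the 460/530 nm emission ratio was fitted for gain of signal versus DMSO.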

Assay [6] shares this target. In words: TOX21_p53_BLA_p5_ratio: Tox21 HCT-116 p53 Agonism Beta-lactamase Assay, Ratio, Phase 5 (AID 2283599). The procedure, abridged: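 HCT-116 p53-bla cells (4000/well) plated 5 h, dosed with compound (217-fold DMSO dilution) for 16 h at 37 C; CCF4-AM substrate 2 h at room temperature. Activity is the 460/530 nm emission ratio (405 nm excitation), fitted in gain-of-signal direction versus DMSO.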

For assay [7] the target is unchanged. Put plainly: TOX21_p53_BLA_p4_ratio: Tox21 HCT-116 p53 Agonism Beta-lactamase Assay, Ratio, Phase 4 (AID 2283601). The procedure, abridged: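 HCT-116 p53 beta-lactamase reporter cells (4000/well) preincubated 5 h, then compound (217-fold dilution of DMSO stock) for 16 h at 37C. CCF4-AM substrate added 2 h at room temperature; 460/530 nm emission ratio fitted upward versus DMSO.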

Assay [8] can be described thus: Tanguay_ZF_120hpf_MORT_legacy: (Legacy) Oregon State University Tanguay Lab 120 Hour Post-fertilization zebrafish Assay for Mortality (AID 2283633). The method, boiled down: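 Dechorionated Tropical 5D wild-type zebrafish embryos, one per well from 6 hpf, were statically exposed at 28C in the dark until 120 hpf (0.64% DMSO final). Mortality was scored as present/absent by brightfield microscopy, fitted positively versus DMSO.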

Assay [9] is described as follows: Tanguay_ZF_120hpf_YSE_legacy: (Legacy) Oregon State University Tanguay Lab 120 Hour Post-fertilization zebrafish Assay for Yolk Sac Edema (AID 2283634).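 As to AC50: actives raise the incidence of yolk sac edema above the DMSO baseline.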 The method, boiled down: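 Tropical 5D wild-type embryos, dechorionated with pronase at 4 hpf, were exposed singly from 6 hpf to 120 hpf under static, sealed, dark conditions at 28C with 0.64% DMSO final. Yolk sac edema was scored present/absent by brightfield microscopy.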

The nature of assay [10]: Tanguay_ZF_120hpf_EYE_legacy: (Legacy) Oregon State University Tanguay Lab 120 Hour Post-fertilization zebrafish Assay for Eye Malformation (AID 2283636).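 Also: binary presence or absence of eye malformation scored by brightfield in 120 hpf larvae.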 The procedure, abridged:
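5D wild-type embryos, pronase-dechorionated at 4 hpf; static exposure 6–120 hpf, 28C, dark; DMSO 0.64% final; 5uM trimethyltin chloride positive control. Binary eye-defect scoring at 120 hpf; dead embryos not scored.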

Assay [11] can be described thus: Tanguay_ZF_120hpf_SNOU_legacy: (Legacy) Oregon State University Tanguay Lab 120 Hour Post-fertilization zebrafish Assay for Snout Malformation (AID 2283637). The method, boiled down:
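Binary brightfield scoring of snout malformation at 120 hpf. Dechorionated 5D wild-type embryos, one per well, static exposure from 6 hpf at 28C, sealed and dark; final DMSO 0.64% (vol/vol), DMSO as baseline; 5uM trimethyltin chloride positive control.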

Assay [12] can be described thus: Tanguay_ZF_120hpf_JAW_legacy: (Legacy) Oregon State University Tanguay Lab 120 Hour Post-fertilization zebrafish Assay for Jaw Malformation (AID 2283638).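 As to AC50: active means more embryos with jaw malformation than DMSO controls.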 The method, boiled down: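 Tropical 5D wild-type embryos, dechorionated with pronase at 4 hpf, were placed singly per well at 6 hpf and statically exposed at 28C until 120 hpf (0.64% DMSO final). Jaw malformation scored as present/absent by brightfield microscopy at 120 hpf, analyzed relative to DMSO.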

Assay [13] can be described thus: Tanguay_ZF_120hpf_OTIC_legacy: (Legacy) Oregon State University Tanguay Lab 120 Hour Post-fertilization zebrafish Assay for Otic Vesicle Malformation (AID 2283639). The procedure, abridged: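 Wild-type zebrafish larvae, whole-embryo exposure from early stage to 120 hpf at 28C. Binary brightfield scoring of otic vesicle morphology, fitted in the positive direction against the DMSO baseline.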

Assay [14] is described as follows: Tanguay_ZF_120hpf_PE_legacy: (Legacy) Oregon State University Tanguay Lab 120 Hour Post-fertilization zebrafish Assay for Pericardial Edema (AID 2283640).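 As to AC50: potency for increased incidence of pericardial edema versus DMSO baseline.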 The method, boiled down: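 Tropical 5D wild-type zebrafish embryos were exposed statically to 120 hpf at 28C, sealed and foil-covered, in 0.64% DMSO final. Pericardial edema was scored present/absent by brightfield microscopy; dead embryos were not scored.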

Assay [15] can be described thus: Tanguay_ZF_120hpf_BRAI_legacy: (Legacy) Oregon State University Tanguay Lab 120 Hour Post-fertilization zebrafish Assay for Brain Malformation (AID 2283641). The method, boiled down: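 Tropical 5D wild-type zebrafish embryos were exposed statically in sealed, foil-covered plates at 28C until 120 hpf, with 0.64% (vol/vol) final DMSO. Brain malformation was scored present/absent by brightfield microscopy, relative to DMSO baseline.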

Assay [16] is described as follows: Tanguay_ZF_120hpf_SOMI_legacy: (Legacy) Oregon State University Tanguay Lab 120 Hour Post-fertilization zebrafish Assay for Somite Malformation (AID 2283647). The method, boiled down: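 Tropical 5D wild-type zebrafish embryos, dechorionated with pronase at 4 hpf, were placed singly at 6 hpf and statically exposed until 120 hpf at 28C in 0.64% DMSO. Somite malformation was scored present/absent by brightfield microscopy versus DMSO.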

The nature of assay [17]: TOX21_p53_BLA_p3_viability: Viability Assessment in the Tox21 HCT-116 p53 Agonism Beta-lactamase Assay, Phase 3 (AID 2283593).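 Also: cells exposed to compound for 16 h before reading.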 The procedure, abridged:
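HCT116 cells, 4000/well, dosed 5 h after plating by pin transfer (217-fold dilution from DMSO stock) and incubated 16 h at 37C, 5% CO2. Viability read as ATP luminescence with CellTiter-Glo after 30 min at room temperature.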

A short description of assay [18]: TOX21_p53_BLA_p4_viability: Viability Assessment in the Tox21 HCT-116 p53 Agonism Beta-lactamase Assay, Phase 4 (AID 2283597).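 Also: hits lower the luminescence signal meaning cytotoxicity.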 The procedure, abridged:
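Cytotoxicity was inferred from loss of CellTiter-Glo luminescence. HCT116 cells had been dosed with compounds after 5 h plating, incubated 16 h at 37C and 5% CO2, and exposed to the CCF4-AM substrate for 2 h.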

Assay [19] in a line: TOX21_p53_BLA_p5_viability: Viability Assessment in the Tox21 HCT-116 p53 Agonism Beta-lactamase Assay, Phase 5 (AID 2283600). The procedure, abridged: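 Luciferase-coupled ATP quantitation of cells treated for 16 h (37C, 5% CO2) with test chemicals delivered in DMSO via a 217-fold dilution; 4000 cells/well; reagent incubated 30 min at room temperature before luminescence reading.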

Assay [20] in a line: Tanguay_ZF_120hpf_AXIS_legacy: (Legacy) Oregon State University Tanguay Lab 120 Hour Post-fertilization zebrafish Assay for Body Axis Malformation (AID 2283635).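 As to AC50: potency for an increased fraction of larvae scored with body axis malformation.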 The procedure, abridged: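 Tropical 5D wild-type zebrafish embryos, dechorionated with pronase at 4 hpf, were placed singly in wells at 6 hpf and exposed statically to test chemical (0.64% DMSO final) at 28C until 120 hpf, then scored by brightfield for body axis defects.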

Where “and” joins values, the source holds several entries; their conditions need not be identical. Identical values can stand only once. Records with an inconclusive call do not appear. More than one record can exist for a structure, and the calls need not agree. Calls of active or inactive are those of the source. The calls were made as follows: active = hit-call score of the fitted dose curve at least 0.9, where 1 is the maximum; inconclusive = response in the unintended direction; inactive = score below 0.9.

As to `O=C1CCCCCCCCCCCC(=O)OCCO1`, in [1], the compound was called inactive.

On to `NS(=O)(=O)c1cc(C(=O)O)c(NCc2ccco2)cc1Cl`, for which the call in [1] was inactive.

In the case of `C#C[C@]1(O)CC[C@H]2[C@@H]3CCc4cc(O)ccc4[C@H]3CC[C@@]21C`, the compound was classed as inactive in assay [2], in assay [1], in assay [3], in [8], in assay [9] and in assay [10]. The result in assay [11], in assay [12], in assay [13], in assay [14], in assay [15] and in [16] was inactive. The AC50 in [4] is 9 µM (active) and 6.58 µM (active) and 7.36 µM (active); in [5], 15.2 µM (active) and 16.2 µM (active); in assay [6], 11.7 µM (active) and 13.9 µM (active) and 7.67 µM (active); in [7], 6.65 µM (active) and 13.5 µM (active) and 8.18 µM (active).

Regarding `C[C@]12CC[C@@H]3c4ccc(O)cc4CC[C@H]3[C@@H]1CC[C@@H]2O`, the outcome in [2], in assay [1], in assay [3], in [4], in assay [17] and in [5] was inactive. Besides, the outcome in [18], in [6], in [19], in assay [8], in assay [9] and in assay [10] was inactive. Besides, the call in assay [11], in [12], in assay [14], in [15] and in [16] was inactive. The concentration at half-maximal activity (AC50) in assay [4] is 29 µM (active) and 16.7 µM (active); in [5], 32 µM (active) and 34.9 µM (active); in assay [6], 31.7 µM (active) and 34.6 µM (active); in assay [7] it was 31.4 µM (active) and 17.7 µM (active) and 15.6 µM (active).

With `C[N+](C)(C)CCO`, the compound was classed as inactive in assay [1].

Turning to `CCCCCCCCSCc1cc(C)c(O)c(CSCCCCCCCC)c1`, the outcome in assay [1] was inactive.

In the case of `CC(O)CN` (stereo unspecified), in assay [1], the compound was classed as inactive.

Consider `CCn1cc(C(=O)O)c(=O)c2ccc(C)nc21`, for which the call in [1] was inactive.

In the case of `C1COCO1`, the compound was called inactive in assay [1].

As for `C=C(C)C(N)=O`, the compound was called inactive in assay [2], in [1], in assay [3], in [4], in assay [17] and in assay [5]. Besides, the compound was classed as inactive in assay [18], in [6], in [19], in [7], in [8] and in [9]. Also, the compound was classed as inactive in assay [20], in assay [10], in [12], in [13], in [14] and in assay [15]. In assay [16], the result was inactive.

For `c1ccc(Sc2ccccc2)cc1`, the result in [1] was inactive.

As to `CCO[Si](CCC#N)(OCC)OCC`, the outcome in assay [1] was inactive.

Turning to `CC(=N[Si](C)(C)C)O[Si](C)(C)C`, the call in [1] was inactive.

As to `Cc1cccc(C)c1`, the compound was classed as inactive in assay [1].

In the case of `NNC(=O)OCc1ccccc1`, in assay [1], the compound was called inactive.

For the compound `CC(=O)CCC(=O)O`, the outcome in assay [1] was inactive.

For `CC(CO)(CO)[N+](=O)[O-]`, the compound was called inactive in assay [1].

On to `CC(=O)c1ccc(C)cc1`, for which, in assay [1], the outcome was inactive.

For `COC(=O)c1ccc(C(=O)OC)cc1`, the result in assay [2], in [1], in assay [3], in [4], in assay [17] and in [5] was inactive. The outcome in assay [18], in [6], in [19], in assay [7], in assay [8] and in [13] was inactive. In assay [16], the compound was called inactive. In addition, the AC50 in assay [9] was 37 µM (active); in assay [20] it was 21.1 µM (active); in assay [10], 34 µM (active); in [11] it was 30.2 µM (active); in assay [12], 32.7 µM (active); in [14], 28.9 µM (active). Moreover, in [15], the AC50 is 44.4 µM (active).

In general, AC50 refers to the concentration giving half of the maximal activity seen.
